The source of these data is the antibiotic and cytotoxicity screens of Wong et al. (2023).

The campaign covered roughly 39,000 compounds. About 3,300 (8.5%) were called active. The sample holds actives, similar compounds and a random draw of the others, so the mix is not that of the screen.

In this assay the test system is HepG2. As to the kind of experiment: cytotoxicity call (relative viability < 0.9). Particulars: 10 µM.
For the compound `CSc1cccc(NC(=O)/C=C/c2ccc(C(C)C)cc2)c1`, the cytotoxicity call was “inactive”.

Take `O=C(C[C@H]1C[C@H]2c3cc(NC(=O)Nc4ccccc4F)ccc3O[C@H]2[C@@H](CO)O1)NCc1ccc(Oc2ccccc2)cc1`: the cytotoxicity call is “inactive”.

Consider `C[C@@H]1CN([C@@H](C)CO)S(=O)(=O)c2ccc(Br)cc2O[C@H]1CN(C)Cc1ccc(-c2ccccc2)cc1`, for which the cytotoxicity call was “inactive”.

For the compound `C[C@@H]1CCCCO[C@H](CN(C)Cc2ccc(C(F)(F)F)cc2)[C@@H](C)CN([C@@H](C)CO)C(=O)c2cc(NS(=O)(=O)c3cccs3)ccc2O1`, the cytotoxicity call is “inactive”.

Turning to `COc1ccc2c3c(n(c2c1)C)[C@@H](CO)N(CC1CCCC1)C[C@]13CCN(CC1)C(=O)Nc1ccccc1`, the cytotoxicity call is “active”.

For the compound `CC(C)NC(=O)N(C)C[C@@H]1Oc2ccc(NC(=O)CCC(F)(F)F)cc2CC(=O)N([C@@H](C)CO)C[C@H]1C`, the cytotoxicity call was “inactive”.

For the compound `C[C@H](CO)N1C[C@H](C)[C@H](CN(C)Cc2ccc(C(=O)Nc3ccccc3N)cc2)Oc2ccc(NC(=O)Nc3ccc4c(c3)OCO4)cc2C1=O`, the cytotoxicity call is “inactive”.

For the compound `C[C@@H]1CN([C@@H](C)CO)S(=O)(=O)c2ccc(-c3ccc(F)cc3)cc2O[C@H]1CN(C)C(=O)C1CCOCC1`, the cytotoxicity call is “inactive”.

As for `COc1cccc(NC(=O)N(C)C[C@@H]2Oc3ncc(C#Cc4ccncc4)cc3C(=O)N([C@H](C)CO)C[C@@H]2C)c1`, the cytotoxicity call is “inactive”.

In the case of `COc1ccc(NC(=O)N(C)C[C@@H]2OCCCC[C@@H](C)Oc3ccc(NS(=O)(=O)c4cccs4)cc3C(=O)N([C@@H](C)CO)C[C@H]2C)cc1`, the cytotoxicity call is “inactive”.

Turning to `C[C@@H]1CCCCO[C@H](CN(C)S(=O)(=O)c2ccccc2)[C@@H](C)CN([C@H](C)CO)C(=O)c2cc(NC(=O)C3CCCCC3)ccc2O1`, the cytotoxicity call is “inactive”.

`O=C(C[C@H]1CC[C@@H]2[C@H](COC[C@H](O)CN2S(=O)(=O)c2ccc(Cl)cc2)O1)N[C@@H]1CCN(Cc2ccccc2)C1`: the cytotoxicity call was “inactive”.

Turning to `C[C@H](CO)N1C[C@H](C)[C@H](CN(C)C(=O)NC2CCCCC2)OCCCC[C@H](C)Oc2ccc(NC(=O)Nc3ccc(F)cc3)cc2C1=O`, the cytotoxicity call was “inactive”.

For the compound `COc1ccc(COCC23Oc4ccccc4[C@H]([C@H]2COC(=O)c2ccccc2)n2c(c4ccccc4c(-c4ccccc4)c2=O)N3C)cc1`, the cytotoxicity call is “active”.

For `COc1ccc(CN(C)C[C@@H]2OCCCC[C@@H](C)Oc3ccc(NC(=O)Nc4ccc(C(F)(F)F)cc4)cc3C(=O)N([C@H](C)CO)C[C@@H]2C)cc1`, the cytotoxicity call is “active”.

Take `CCC[C@@H](O)C#Cc1cnc2c(c1)C(=O)N([C@H](C)CO)C[C@H](C)[C@H](CN(C)S(=O)(=O)c1cccc(F)c1)O2`: the cytotoxicity call is “inactive”.

For `O=C(CS(=O)(=O)c1cccc2nsnc12)N1CC(=O)N(CCc2ccccc2)C(=O)C1`, the cytotoxicity call is “inactive”.

As for `CCS(=O)(=O)N1C[C@]2(C1)CN([C@@H](CO)c1[nH]c3cc(ccc3c12)OC)C(=O)Nc1c(noc1C)C`, the cytotoxicity call is “inactive”.

With `C[C@@H]1CN([C@H](C)CO)C(=O)c2cc(NC(=O)Cc3ccccc3)ccc2O[C@@H](C)CCCCO[C@H]1CN(C)C(=O)Nc1ccccc1`, the cytotoxicity call is “active”.

Consider `C[C@@H]1CN([C@@H](C)CO)S(=O)(=O)c2ccc(C#Cc3ccccc3)cc2O[C@@H]1CN(C)S(=O)(=O)c1ccccc1F`, for which the cytotoxicity call is “inactive”.

Regarding `COc1ccc(S(=O)(=O)N(C)C[C@@H]2Oc3c(NC(=O)Nc4cccc5ccccc45)cccc3C(=O)N([C@@H](C)CO)C[C@H]2C)cc1`, the cytotoxicity call is “inactive”.

For the compound `Cn1nc(CNc2ncccn2)c2c1CNCC2`, the cytotoxicity call was “inactive”.

Turning to `CN[C@@H](C)C(=O)N[C@H]1CN(C(=O)CC(C)C)CC[C@H]2CC[C@@H](C(=O)NC(c3ccccc3)c3ccccc3)N2C1=O`, the cytotoxicity call is “active”.

For `C[C@@H]1CN([C@@H](C)CO)C(=O)c2cccc(NC(=O)Nc3cccc4ccccc34)c2O[C@@H]1CN(C)S(=O)(=O)c1cccs1`, the cytotoxicity call was “inactive”.

Consider `O=[N+]([O-])c1ccc(/C=C/CN(C/C=C/c2ccc([N+](=O)[O-])cc2)CCCCNS(=O)(=O)c2cccc3cnccc23)cc1`, for which the cytotoxicity call is “inactive”.

`C[C@H]1CN([C@@H](C)CO)C(=O)Cc2cc(NC(=O)Nc3ccc4c(c3)OCO4)ccc2O[C@H]1CN(C)Cc1ccc(Oc2ccccc2)cc1`: the cytotoxicity call is “inactive”.

With `O=C(O)c1ccc[nH]1`, the cytotoxicity call is “inactive”.

Take `C[C@H]1CN([C@@H](C)CO)C(=O)c2cccc(NC(=O)c3ccncc3)c2O[C@@H]1CN(C)Cc1ccc(-c2ccccc2)cc1`: the cytotoxicity call was “inactive”.

As for `COc1ccc(NC(=O)Nc2ccc3c(c2)C(=O)N([C@H](C)CO)C[C@H](C)[C@H](CN(C)Cc2ccc4c(c2)OCO4)OCCCC[C@H](C)O3)cc1`, the cytotoxicity call is “active”.

For the compound `C[C@@H]1CN([C@@H](C)CO)C(=O)c2cccc(NC(=O)C3CCOCC3)c2O[C@@H]1CN(C)S(=O)(=O)c1ccccc1`, the cytotoxicity call is “inactive”.

With `CS(=O)(=O)Nc1ccc2c(c1)[C@@H]1C[C@H](CC(=O)NCC3CC3)O[C@@H](CO)[C@@H]1O2`, the cytotoxicity call was “inactive”.

`CC(=O)Nc1c(C)[nH]c2ncnn2c1=O`: the cytotoxicity call is “active”.

As for `COc1ccc(S(=O)(=O)Nc2cccc3c2O[C@H](CN(C)C(=O)Nc2cccc4ccccc24)[C@@H](C)CN([C@@H](C)CO)C3=O)cc1`, the cytotoxicity call was “inactive”.

For `COc1ccc(NC(=O)Nc2ccc3c(c2)C(=O)N([C@@H](C)CO)C[C@H](C)[C@H](CN(C)S(=O)(=O)c2ccc(Cl)cc2)OCCCC[C@@H](C)O3)cc1`, the cytotoxicity call was “inactive”.

With `Cc1ccc(S(=O)(=O)N(C)C[C@@H]2Oc3ncc(Br)cc3C(=O)N([C@H](C)CO)C[C@@H]2C)cc1`, the cytotoxicity call is “inactive”.

As for `C[C@@H]1CN([C@H](C)CO)C(=O)c2cccc(NC(=O)Nc3cccc4ccccc34)c2O[C@@H]1CN(C)Cc1ccc(C(=O)Nc2ccccc2N)cc1`, the cytotoxicity call was “inactive”.

`O=c1cc(-c2ccccc2)oc2cc(O)ccc12`: the cytotoxicity call is “inactive”.

For `O=C(O)c1csc2c1CCCCC2`, the cytotoxicity call is “inactive”.

On to `C[C@@H]1CN([C@H](C)CO)C(=O)Cc2cc(NC(=O)C3CCCCC3)ccc2O[C@@H]1CN(C)Cc1ccc(C(F)(F)F)cc1`, for which the cytotoxicity call is “active”.

In the case of `CNC[C@H]1OCCCC[C@@H](C)Oc2ccc(NC(=O)Nc3ccc(C(F)(F)F)cc3)cc2C(=O)N([C@@H](C)CO)C[C@H]1C`, the cytotoxicity call is “inactive”.

With `Cc1ccc(S(=O)(=O)N(C)C[C@H]2Oc3ccc(NC(=O)NC(C)C)cc3CC(=O)N([C@H](C)CO)C[C@@H]2C)cc1`, the cytotoxicity call was “inactive”.

As to `COc1ccc(S(=O)(=O)N(C)C[C@H]2Oc3c(NC(=O)Nc4cccc5ccccc45)cccc3C(=O)N([C@H](C)CO)C[C@H]2C)cc1`, the cytotoxicity call is “inactive”.
